The record followed here is PubChem BioAssay.

Each structure is given as a SMILES string. A number with no mark means an inactive call. Active and inactive are the calls of the source. Rule as the data show it, unless noted: active = inhibition above about 28%; inactive = the rest.

A short description of assay [1]: StAR promoter reporter inhibitors, counter-screen for LRH-1 inverse agonist project, cell-based, luminescence, high throughput (AID 651611). As to conditions: StAR promoter luciferase reporter counterscreen, at 3.6 µM, hits give high values. (A counterscreen serves to expose hits that act by an unwanted route or on another target.)
The target in assay [2] is Nuclear receptor subfamily 5 group A member 2 (Homo sapiens) (UniProt O00482). The assay is described as follows: NR5A2 activity suppression in reporter cells – cell-based, luminescence, confirmation (AID 651613; in the data active = inhibition above about 42%;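 also: HEK293T cells co-transfected with LRH-1 and StAR promoter luciferase reporter; 0% = vehicle wells and 100% = parental cells lacking receptor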). Conditions: cell-based LRH-1 luciferase reporter, inverse agonism; at 3.6 µM; hits give high values. For orientation: Reporter assays use an easily measured gene product as a stand-in for the process of interest.

For assay [3], the target named is Steroidogenic factor 1 (Homo sapiens) (UniProt Q13285). In words: inverse agonism at SF1 nuclear receptor – cell-based, luminescence, high throughput, counter-screen for LRH-1 inverse agonist project (AID 651614; in the data active = inhibition above about 44%;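 also: cells cotransfected with StAR promoter reporter and SF1 expression vector; 0% = vehicle on cells with receptor and 100% = vehicle on cells lacking receptor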). As to conditions: cell-based SF1 luciferase reporter, at 3.6 µM, hits give high values.
A short description of assay [4]: compounds suppressing VP16-driven luciferase signal – cell-based, luminescence, high throughput, counter-screen for LRH-1 inverse agonist project (AID 651615; in the data active = inhibition above about 33%). Conditions: Gal4-VP16 luciferase reporter cells, at 3.6 µM, hits give high values.

Steroidogenic factor 1 (Homo sapiens), sequence (Q13285 whole entry, looked up, the tested form may be a part): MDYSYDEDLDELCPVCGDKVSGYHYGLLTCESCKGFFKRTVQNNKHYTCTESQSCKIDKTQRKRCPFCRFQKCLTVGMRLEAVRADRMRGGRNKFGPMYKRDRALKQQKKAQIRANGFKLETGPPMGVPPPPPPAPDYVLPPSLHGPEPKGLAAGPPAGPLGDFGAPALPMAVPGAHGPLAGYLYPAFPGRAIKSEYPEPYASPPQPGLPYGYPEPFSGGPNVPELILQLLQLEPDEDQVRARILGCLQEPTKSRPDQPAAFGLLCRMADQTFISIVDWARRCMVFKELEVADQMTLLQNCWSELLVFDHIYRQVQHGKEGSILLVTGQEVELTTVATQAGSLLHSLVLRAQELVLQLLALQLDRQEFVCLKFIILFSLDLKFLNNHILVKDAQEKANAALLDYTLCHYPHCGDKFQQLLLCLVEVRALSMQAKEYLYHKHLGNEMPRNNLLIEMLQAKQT
Nuclear receptor subfamily 5 group A member 2 (Homo sapiens), sequence (O00482 whole entry, looked up): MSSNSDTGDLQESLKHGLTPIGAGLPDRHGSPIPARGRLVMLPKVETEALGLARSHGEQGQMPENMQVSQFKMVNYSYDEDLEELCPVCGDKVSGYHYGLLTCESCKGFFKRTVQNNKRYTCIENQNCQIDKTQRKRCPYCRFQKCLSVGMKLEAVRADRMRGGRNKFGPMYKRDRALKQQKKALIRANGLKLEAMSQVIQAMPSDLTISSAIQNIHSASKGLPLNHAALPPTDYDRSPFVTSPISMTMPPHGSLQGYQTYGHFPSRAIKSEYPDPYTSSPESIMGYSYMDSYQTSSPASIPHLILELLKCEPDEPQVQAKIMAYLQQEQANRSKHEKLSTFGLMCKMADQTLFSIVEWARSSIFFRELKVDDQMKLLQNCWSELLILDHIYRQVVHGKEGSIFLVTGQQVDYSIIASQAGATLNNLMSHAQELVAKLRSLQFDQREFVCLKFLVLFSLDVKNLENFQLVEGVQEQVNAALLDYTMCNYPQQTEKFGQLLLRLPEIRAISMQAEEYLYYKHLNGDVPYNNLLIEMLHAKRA

For the molecule `CN(C)c1cc[n+](Cc2c(Cl)cccc2Cl)cc1`, the inhibition in assay [1] is 7.95%; in assay [2], 73.2% (active); in assay [3] it was 68.2% (active); in assay [4], 45.7% (active).

On to `CS/C(=C\[N+](=O)[O-])Nc1ccc(OC(F)(F)F)cc1`, for which the inhibition is 42% (active) in assay [1], 83.9% (active) in assay [2], 84.6% (active) in assay [3] and 9.63% in assay [4].

On to `CCC(=O)N1CCN(c2cc(NCC3CCCO3)c(F)cc2[N+](=O)[O-])CC1` (stereo unspecified), for which the inhibition in assay [1] is 9.58%; in assay [2], 43.8% (active); in assay [3], 50.7% (active); in assay [4] it was 0.55%.

As for `COc1cccc2sc(N3CCN(C(=O)c4ccc([N+](=O)[O-])o4)CC3)nc12`, the inhibition is 25.2% in assay [1], 69.2% (active) in assay [2], 70.4% (active) in assay [3] and -23.4% in assay [4].

`COc1ccc(CCNC(=O)c2cc(-c3ccco3)on2)cc1OC`: the inhibition is -181% in assay [1], 43.8% (active) in assay [2], 50.5% (active) in assay [3] and -5.34% in assay [4].

Consider `C/C(=N\Nc1nc2ccccc2[nH]1)c1ccccn1`, for which the inhibition in assay [1] is 71.4% (active); in assay [2], 83.1% (active); in assay [3], 73.9% (active); in assay [4], 2.13%.

`CCc1ccccc1NC(=O)CSc1nnc(Cn2nnc3ccccc32)n1C`: the inhibition in assay [1] is 5.04%; in assay [2], 53% (active); in assay [3], 48.2% (active); in assay [4] it was -5.32%.

Consider `CCCc1cc(=O)oc2cc(OCC(=O)NCCc3ccc(S(N)(=O)=O)cc3)ccc12`, for which the inhibition is 9.29% in assay [1], 50.9% (active) in assay [2], 51.1% (active) in assay [3] and 4.44% in assay [4].

In the case of `COC(=O)c1cc2occc2n1CC(=O)Nc1ccc(C)cc1C`, the inhibition in assay [1] is 13.8%; in assay [2], 66.8% (active); in assay [3] it was 51.6% (active); in assay [4] it was 1.15%.

By inhibition is commonly meant the relative decrease from the control value, in per cent.
